The sample as a whole holds a higher share of hits than the screen did.
LmPK inhibitor – qHTS Assay for Inhibitors of Leishmania Mexicana Pyruvate Kinase (LmPK); Q27686; purified LmPK, Kinase-Glo ATP luminescence, 1 h; Potency, µM (series often up to 57.5 µM), inactives show top-dose activity change, negative = inhibition, most hits filed as inhibitors; 0.37% of 290,000 active; also: potency is read from the fitted curve at half-maximal effect; % is scaled to controls: 0 for no effect and ±100 for the full control effect
Target sequence (Q27686 whole entry, looked up): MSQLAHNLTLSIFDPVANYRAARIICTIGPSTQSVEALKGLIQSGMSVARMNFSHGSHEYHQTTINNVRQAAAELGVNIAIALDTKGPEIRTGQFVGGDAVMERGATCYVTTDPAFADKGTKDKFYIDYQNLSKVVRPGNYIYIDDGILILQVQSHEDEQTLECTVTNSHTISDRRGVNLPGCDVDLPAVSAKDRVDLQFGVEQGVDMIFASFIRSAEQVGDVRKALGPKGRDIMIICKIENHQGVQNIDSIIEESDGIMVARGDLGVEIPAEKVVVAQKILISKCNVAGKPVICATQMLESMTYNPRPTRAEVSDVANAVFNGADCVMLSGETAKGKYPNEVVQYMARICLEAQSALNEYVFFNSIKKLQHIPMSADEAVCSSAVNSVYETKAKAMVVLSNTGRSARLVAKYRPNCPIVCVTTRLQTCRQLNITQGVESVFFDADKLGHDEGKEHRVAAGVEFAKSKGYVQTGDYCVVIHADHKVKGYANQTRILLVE
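Kinase-Glo luminescence read after 1 h RT reaction of 0.1 nM LmPK with 0.5 mM PEP and 0.1 mM ADP. Activity scaled between uninhibited and enzyme-free controls.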
Sm TGR block – qHTS Assay for the Inhibitors of Schistosoma Mansoni Peroxiredoxins; Schistosoma mansoni thioredoxin glutathione reductase (TGR), Q962Y6; purified TGR, DTNB reduction, TNB absorbance 405 nm; Potency, µM (top dose mostly 114 µM), inactives show top-dose activity change, negative = inhibition, hits mostly inhibitors; 3% of 360,000 active; also: potency is read from the fitted curve at half-maximal effect; % is scaled to controls: 0 for no effect and ±100 for the full control effect; nearly all actives have a fitted effect of over 60% in size
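Kinetic colorimetric format: TGR-catalysed, NADPH-driven DTNB reduction monitored via TNB absorbance. Enzyme dispensed at 20 nM; compound exposure 15 min at room temperature before reaction start.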
Giardia FBPA inh – qHTS Assay for Inhibitors of Fructose-1,6-bisphosphate Aldolase from Giardia Lamblia; Potency, µM (titrated, usually from 59.6 µM), without a hit: at the highest dose activity, negative = inhibition, usual class: inhibitors; purified Giardia FBPA; 0.71% of 290,000 active; A8B2U2; also: potency is read from the fitted curve at half-maximal effect; % is scaled to controls: 0 for no effect and ±100 for the full control effect; nearly all actives have a fitted effect of over 55% in size
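Giardia FBPA (40 nM reagent) was preincubated 10 min at RT with compound (up to 57.5 uM final), then substrate plus GAPDH/TPI/NAD/arsenate coupling system with diaphorase/resazurin was added; resorufin fluorescence (525/598 nm) was read after 20 min.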
Tb PYK inh – qHTS of Trypanosoma Brucei Inhibitors; Potency, µM (top dose mostly 76.8 µM), inactives show top-dose activity, negative = inhibition, hits mostly inhibitors; 0.12% of 410,000 active; TbPYK enzyme, Kinase-Glo Plus ATP luminescence, 45 min; also: potency is read from the fitted curve at half-maximal effect; % is scaled to controls: 0 for no effect and ±100 for the full control effect; nearly all actives have a fitted effect of over 50% in size
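Screened from lowest to highest concentration, compounds were pinned into TbPYK/substrate mixtures, and ADP (130 uM final) was added. Plates sat at room temperature for 45 min prior to Kinase-Glo Plus detection by luminescence.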
Shiga inhibitor – A qHTS for Small Molecule Inhibitors of Shiga Toxin | Vero cells, Shiga toxin protein synthesis inhibition reporter | inhibition, % at 38.7 µM | 9.2% of 290,000 active | AID 2315, 2010; in the data active = inhibition mostly above about 28%, no sharp cut-off; inactive = mostly below about 43%; also: 0% is about no effect
CHX counter – Cycloheximide Counterscreen for Small Molecule Inhibitors of Shiga Toxin. 12% of 300,000 active. AID 2314, 2010. cell reporter, cycloheximide protein synthesis inhibition counterscreen. max response, %; in the data active = max response mostly above about 13%, no sharp cut-off; inactive = mostly below about 14%; also: read at 38.3 µM for the half of the compounds with a filed dose; 0% is about no effect
Starred values were filed as active, the others as inactive; [ ] = another dose, or the depositor's remark. Unless noted, calls follow the shape of the dose curve; as a rule, active = well fitted curve in the direction sought with a large enough effect; inconclusive = small, poorly fitted or top-dose-only effect, or another doubt; inactive = no such curve, though single readings can be large; an effect the other way counts as inactive or inconclusive.

For COc1ccc2ccccc2c1C1CC(=O)N2CN(C3CCCCC3)CSC2=C1C#N (stereo not drawn) the results were LmPK inhibitor 4%, Sm TGR block 28µM*, Giardia FBPA inh inconclusive, Tb PYK inh inconclusive, Shiga inhibitor -8 and CHX counter -3.
For CC(C)(C)c1ccc(OCC(=O)O)cc1 the results were LmPK inhibitor 1%, Sm TGR block 0%, Giardia FBPA inh 6%, Tb PYK inh 5%, Shiga inhibitor -17 and CHX counter -3.
Cc1cnc(NC(=O)c2sc3ccccc3c2Cl)s1 was read as LmPK inhibitor -2%, Sm TGR block 5%, Giardia FBPA inh 2%, Tb PYK inh 3%, Shiga inhibitor 64* and CHX counter 57*.
Screening O=C(NNC(=O)c1cccs1)c1ccc(Br)cc1 returned LmPK inhibitor 2%, Sm TGR block -8%, Giardia FBPA inh 5%, Tb PYK inh 1%, Shiga inhibitor 40 and CHX counter 18*.
CCOc1ccc(NC(=O)Nc2ccccc2SC)cc1 was read as LmPK inhibitor 7.9µM*, Sm TGR block -3%, Giardia FBPA inh -2%, Tb PYK inh -9%, Shiga inhibitor 66* and CHX counter 33*.
O=C(O)c1cc(-c2ccco2)nn1-c1ccc(Cl)cc1 was read as LmPK inhibitor 14%, Sm TGR block 5µM*, Giardia FBPA inh -1%, Tb PYK inh -21%, Shiga inhibitor 25 and CHX counter -3.
Screening COc1ccc2cc3cc(C(=O)N4CCCCCC4)oc3nc2c1 returned LmPK inhibitor -7%, Sm TGR block 1%, Giardia FBPA inh 8%, Tb PYK inh -18%, Shiga inhibitor 72* and CHX counter 41*.
`CCOC(=O)C(CC)n1cnc2c(nnn2-c2ccc(C)cc2)c1=O` (stereo not drawn) gave LmPK inhibitor -1%, Sm TGR block 7%, Giardia FBPA inh 5%, Tb PYK inh -1%, Shiga inhibitor 31 and CHX counter 22.
`N#CCCN(C(=O)COC(=O)c1cc(=O)c2ccccc2o1)c1ccccc1` gave Sm TGR block 2% and Tb PYK inh 6%.
`Cc1ccc(-c2c(CN3CCN(c4cc(Cl)ccc4C)CC3)csc2C)cc1` gave Sm TGR block -4% and Tb PYK inh 0%.
`Cc1cc(C(=O)Nc2sc3c(c2C#N)CCC(C)C3)cs1` (stereo not drawn) gave LmPK inhibitor -11%, Sm TGR block -16%, Giardia FBPA inh 0%, Tb PYK inh -5%, Shiga inhibitor 126* and CHX counter 38*.
`O=C1C(=O)N(CCCN2CCOCC2)C(c2ccc([N+](=O)[O-])cc2)/C1=C(/O)c1ccc2c(c1)OCO2` (stereo not drawn) gave LmPK inhibitor 5%, Sm TGR block -25%, Giardia FBPA inh -10%, Tb PYK inh 0%, Shiga inhibitor -4 and CHX counter 15.
Cc1ccc(NC(=O)c2sc(Cl)nc2C)c(C)c1 was read as LmPK inhibitor -1%, Sm TGR block -7%, Giardia FBPA inh 2%, Tb PYK inh 5%, Shiga inhibitor 1 and CHX counter 12.
`CN1CCN(/N=C/c2ccc(Cl)c(Cl)c2)CC1` gave LmPK inhibitor -6%, Sm TGR block -8%, Giardia FBPA inh 9%, Tb PYK inh 26%, Shiga inhibitor 84* and CHX counter 38*.
Screening N=c1ccn2c(n1)O[C@H]1[C@@H](O)[C@@H](CO)O[C@H]12 returned Giardia FBPA inh -1%.
For CCOc1ccc2nc(NC(=O)C34CC5CC(CC(NC(C)=O)(C5)C3)C4)sc2c1 the results were LmPK inhibitor -9%, Sm TGR block -12%, Tb PYK inh -5%, Shiga inhibitor -21 and CHX counter -2.
For Cc1ccc(C)c(Cn2c(=O)cc(C(F)(F)F)c3c(C)nn(C)c32)c1 the results were Sm TGR block -1% and Tb PYK inh 6%.
`O=C(Nc1ccc2oc(-c3ccccc3)nc2c1)c1ccco1` gave LmPK inhibitor 1%, Sm TGR block -11%, Giardia FBPA inh 1%, Tb PYK inh -10%, Shiga inhibitor 78* and CHX counter 94*.
`COc1ccc(N2CCN(C(=O)CCc3c(C)nc4cc(-c5cccc(F)c5)nn4c3C)CC2)cc1` gave Sm TGR block -21% and Tb PYK inh 6%.
For COc1ccc(N/C(C)=C/C(=O)c2ccccc2)cc1 the results were LmPK inhibitor -6%, Sm TGR block -1%, Giardia FBPA inh -5%, Tb PYK inh -9%, Shiga inhibitor 164* and CHX counter 64*.
COc1ccc(Cc2nnc(SCc3c(C)noc3C)n2C2CCCCC2)cc1OC was read as LmPK inhibitor -19%, Sm TGR block -25%, Giardia FBPA inh 0%, Tb PYK inh -28%, Shiga inhibitor 51* and CHX counter 13.
COc1ccc(/C=C/C(=O)c2ccc(O)cc2)cc1CN1CCOCC1 was read as LmPK inhibitor -2%, Sm TGR block -7%, Giardia FBPA inh 2%, Tb PYK inh 7%, Shiga inhibitor -9 and CHX counter 4.
`CN(C)c1ccc(/C=C/[N+](=O)[O-])cc1` gave LmPK inhibitor -11%, Sm TGR block -1%, Giardia FBPA inh 5%, Tb PYK inh -12%, Shiga inhibitor 8 and CHX counter -1.
`Cc1nc(-c2ccc(C(=O)Nc3ccc(F)cc3)cc2)cs1` gave LmPK inhibitor inconclusive, Sm TGR block 0%, Giardia FBPA inh 0%, Tb PYK inh -9%, Shiga inhibitor 75* and CHX counter 35*.
For O=c1cnc2cnc(Oc3ccccc3)nc2n1Cc1ccc(F)cc1 the results were Giardia FBPA inh 5% and Tb PYK inh 5%.
COc1ccccc1-c1c(C)nn2c(-c3ccccc3)cc(-c3ccccc3)nc12 was read as Sm TGR block 11% and Tb PYK inh -7%.
Screening COc1ccccc1-c1nnc(Nc2nc3c(OC)cccc3s2)o1 returned LmPK inhibitor -6%, Sm TGR block 3%, Giardia FBPA inh inconclusive, Tb PYK inh 2%, Shiga inhibitor 45* and CHX counter 12.
Screening Cn1cc(S(=O)(=O)N2CCOCC2)cc1C(=O)Nc1ccc(Cl)c(C(F)(F)F)c1 returned Sm TGR block inconclusive and Tb PYK inh 3%.
